A selection: hits, their analogues and other compounds. The true share with any hit is near 5.8%.
PINK1 expr mod: PINK1 expression modulation. AID 624263. PINK1 immunofluorescence, high-content cytometry, 24 h. 410,000 compounds, 0.2% hits. Potency, µM (highest dose often 76.6 µM), actives largely listed as activators; active means well fitted activation curve with a large enough effect; inconclusive means small, poorly fitted or top-dose-only effect; cell line not stated here; further: nearly all actives have a fitted effect of over 65% in size
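Cells are seeded, rested 12 hours, then given compound at five concentrations or DMSO for 24 hours. After fixation, blocking and antibody staining, PINK1 amount and mitochondrial localization are scored; CCCP serves as control.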
KB-3-1 tox: kills parental KB-3-1 adenocarcinoma cells; KB-3-1 viability, CellTiter-Glo ATP luminescence, 72 h; Potency, µM (top dose mostly 46.1 µM), actives largely listed as cytotoxic; 400,000 compounds, 1.4% hits; AID 1347075; further: nearly all actives have a fitted effect of over 60% in size
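Here the drug-naive KB-3-1 line serves as comparator for MDR sub-line selectivity; cells received compound titrations, 72 h at 37 °C, then CellTiter-Glo readout.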
SW480 rerep: DNA re-replication induction in SW480 cells. SW480 DNA re-replication, Hoechst DNA content imaging, 48 h. Potency, µM (series often up to 46.1 µM), most hits filed as activators. 340,000 compounds, 1.8% hits; further: nearly all actives have a fitted effect of over 55% in size
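Image-based read-out: total Hoechst fluorescence of nuclei (405 nm excitation, 500-530 nm emission), with hits raising the fraction of high-intensity nuclei. SW480 colon cells incubated 48 hr with compounds at 37 C.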
MCF10A rerep: inducers of DNA re-replication in MCF 10A breast cells | MCF 10A DNA re-replication, Hoechst nuclear intensity, 48 h | Potency, µM (highest dose often 46.1 µM), most hits filed as activators | 350,000 compounds, 2.9% hits | AID 624296; further: nearly all actives have a fitted effect of over 50% in size
KB-V1 MDR tox: KB-V1 MDR subline cytotoxicity; KB-V1 MDR cells viability, CellTiter-Glo, 72 h; Potency, µM (titrated, usually from 46.1 µM), actives largely listed as cytotoxic; 400,000 compounds, 3.4% hits; AID 1347076; further: nearly all actives have a fitted effect of over 60% in size
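Readout: CellTiter-Glo luminescence, 10 min after addition. Cells: KB-V1 MDR subline, 72 h at 37 degrees C with compound. Analysis: corrected, normalized data fitted to concentration-effect curves.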
12-LOX inh: inhibitors of human 12S-lipoxygenase ALOX12 | P18054 | purified 12hLO, xylenol orange hydroperoxide absorbance | Potency, µM (series often up to 108 µM), usual class: inhibitors | 580,000 compounds, 1.1% hits
Target sequence (P18054 whole entry, looked up): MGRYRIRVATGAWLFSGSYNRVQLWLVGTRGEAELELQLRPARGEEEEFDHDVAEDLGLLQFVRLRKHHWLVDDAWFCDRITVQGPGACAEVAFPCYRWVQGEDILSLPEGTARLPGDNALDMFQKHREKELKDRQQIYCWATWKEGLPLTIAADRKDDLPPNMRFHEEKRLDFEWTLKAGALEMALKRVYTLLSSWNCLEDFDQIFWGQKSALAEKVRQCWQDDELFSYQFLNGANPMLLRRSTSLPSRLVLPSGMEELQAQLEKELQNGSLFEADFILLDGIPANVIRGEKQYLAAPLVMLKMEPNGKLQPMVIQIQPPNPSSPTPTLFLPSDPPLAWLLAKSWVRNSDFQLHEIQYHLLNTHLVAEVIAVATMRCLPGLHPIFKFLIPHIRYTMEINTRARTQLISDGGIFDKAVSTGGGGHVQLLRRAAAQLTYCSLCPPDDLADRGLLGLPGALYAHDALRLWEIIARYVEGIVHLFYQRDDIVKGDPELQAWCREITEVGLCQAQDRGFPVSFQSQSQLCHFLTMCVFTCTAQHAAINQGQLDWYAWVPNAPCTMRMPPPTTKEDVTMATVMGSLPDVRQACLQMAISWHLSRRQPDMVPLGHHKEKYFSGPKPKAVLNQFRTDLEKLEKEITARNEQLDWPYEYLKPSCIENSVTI
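Hydroperoxide product was detected by ferrous iron/xylenol orange as the 573 to 405 nm absorbance ratio. Arachidonic acid at 40 uM (final) was turned over for 30 min at room temperature by 150 nM human 12hLO, pH 7.0 Hepes buffer, after 15 min compound preincubation.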
Large screens that a line does not name were inactive. Unless noted, the call rests on the fitted dose curve; in most records, active means well fitted curve in the direction sought with a large enough effect; inconclusive means small, poorly fitted or top-dose-only effect, or another doubt; inactive means no such curve, though single readings can be large; an effect the other way counts as inactive or inconclusive.

COc1ccc(C)cc1NC(=O)c1cnc2scc(C)n2c1=O	SW480 rerep inconclusive, MCF10A rerep 23µM
Cc1nnc(SCC(=O)N2c3ccccc3C(C)(c3ccccc3)CC2(C)C)s1 (stereo unspecified)	KB-3-1 tox 16µM, MCF10A rerep inconclusive, KB-V1 MDR tox 8.2µM
Cc1ccc(C#N)c(SCC(=O)Nc2nccs2)n1	SW480 rerep 16µM, MCF10A rerep inconclusive
CCCCn1c(=O)n(CC(=O)NCc2ccc(C)cc2)c(=O)c2c1ncn2Cc1ccco1	none (no result: PINK1 expr mod, KB-3-1 tox, SW480 rerep, MCF10A rerep, KB-V1 MDR tox)
COc1ccc(C)cc1NC(=O)c1cnc2ccc(C)cn2c1=O	none (no result: SW480 rerep, MCF10A rerep)
N#C/C(=C\c1cn(-c2ccccc2)nc1-c1cccs1)S(=O)(=O)c1ccccc1	none (no result: PINK1 expr mod, KB-3-1 tox, SW480 rerep, MCF10A rerep, KB-V1 MDR tox)
O=c1c2nncn2c2cccnc2n1CCNc1ncc(C(F)(F)F)cc1Cl	KB-3-1 tox inconclusive, SW480 rerep inconclusive
COc1ccc(-c2csc(NC(=O)CCn3cnc4ccccc4c3=O)n2)cc1OC	KB-V1 MDR tox 18.4µM
CC(C)Cn1c(SCc2nc3ccccc3c(=O)[nH]2)nc2ccccc2c1=O	SW480 rerep inconclusive, MCF10A rerep 11µM
CN=c1scc(-c2ccco2)n1/N=C/c1ccc(O)c(O)c1	KB-3-1 tox inconclusive, SW480 rerep inconclusive, 12-LOX inh 40µM
Cc1cc(Br)ccc1NC(=O)CSc1nc2cc([N+](=O)[O-])ccc2o1	12-LOX inh 18µM (no result: PINK1 expr mod, KB-3-1 tox, SW480 rerep, MCF10A rerep, KB-V1 MDR tox)
O=C(Nc1ccccc1F)c1ccc(COc2ccc(Cl)cc2Cl)o1	none
O=C(Nc1ccc(Cl)cc1)[C@@H]1[C@@H]2C(=O)N(c3ccc(Cl)cc3)C(=O)[C@@H]2[C@H]2C=CC=NN21	MCF10A rerep inconclusive, 12-LOX inh inconclusive
Cc1ccc(-c2c(C(=O)Nc3ccccc3F)oc(=O)c3ccccc23)cc1	none (no result: SW480 rerep, MCF10A rerep)
O=C(NNc1ncc(C(F)(F)F)cc1Cl)c1c(Cl)cccc1Cl	KB-3-1 tox 5.8µM, SW480 rerep inconclusive, MCF10A rerep 6.5µM, KB-V1 MDR tox 2.9µM
O=C(NCCc1nc2ccccc2n1CCC1CCCCC1)c1ccco1	none (no result: PINK1 expr mod, KB-3-1 tox, SW480 rerep, MCF10A rerep, KB-V1 MDR tox)
O=C(/C=C/c1cn(-c2ccccc2)nc1-c1ccccc1)Nc1ccc(C(=O)O)cc1	SW480 rerep inconclusive, MCF10A rerep inconclusive
N#CC(C#N)=Cc1cnc(N2CCN(c3ccccc3)CC2)s1	PINK1 expr mod 32µM
CN(C)C[C@H]1O[C@H](Cc2cc(-c3ccccc3)on2)CC[C@@H]1O	none (no result: PINK1 expr mod, KB-3-1 tox, SW480 rerep, MCF10A rerep, KB-V1 MDR tox)
CCc1ccc(CNC(=O)Nc2ccc(N3CCOCC3)nc2)s1	none (no result: PINK1 expr mod, KB-3-1 tox, SW480 rerep, MCF10A rerep, KB-V1 MDR tox)
COc1cc(Br)cc2cc(C(=O)N3c4ccccc4CC3C)c(=O)oc12 (stereo unspecified)	none (no result: PINK1 expr mod, KB-3-1 tox, SW480 rerep, MCF10A rerep, KB-V1 MDR tox)
O=C(NC(=S)Nc1nc(-c2ccccc2)cs1)c1cccnc1	12-LOX inh 35.5µM
Cc1c(CC(=O)NCc2cccc(Cl)c2)c(=O)oc2c(C)c(O)ccc12	none (no result: PINK1 expr mod, KB-3-1 tox, SW480 rerep, MCF10A rerep, KB-V1 MDR tox)
CC(Sc1ccc(Br)cc1)C(=O)O (stereo unspecified)	none (no result: PINK1 expr mod, KB-3-1 tox, SW480 rerep, MCF10A rerep, KB-V1 MDR tox)
COc1ccc(S(=O)(=O)N(C)c2nc3ccccc3n3c(CC(C)C)nnc23)cc1	MCF10A rerep 12µM, KB-V1 MDR tox inconclusive
Cc1ccc(NC(=O)CC(C)(C)CC(=O)O)cc1C	none (no result: PINK1 expr mod, KB-3-1 tox, SW480 rerep, MCF10A rerep, KB-V1 MDR tox)
CCOC(=O)c1ccc(NC(=O)Nc2nc3ccccc3s2)cc1	none (no result: SW480 rerep, MCF10A rerep)
O=C(COC(=O)c1cccs1)NCc1ccco1	none
CCC(C)n1cnc2c(c1=O)c1nc3ccccc3nc1n2Cc1ccc(OC)cc1 (stereo unspecified)	MCF10A rerep inconclusive, KB-V1 MDR tox 15µM
COc1ccc(C2CC(c3ccc(F)cc3)=NN2c2ccccc2)cc1OC (stereo unspecified)	KB-3-1 tox inconclusive, SW480 rerep inconclusive, MCF10A rerep 16.4µM, KB-V1 MDR tox inconclusive
O=C(CSc1nc(-c2ccccc2)cs1)N1CCN(C(=O)c2ccco2)CC1	KB-V1 MDR tox 18.4µM, 12-LOX inh inconclusive
CCc1ccccc1NC(=O)c1nc(-c2ccccc2)oc1C	none (no result: PINK1 expr mod, KB-3-1 tox, SW480 rerep, MCF10A rerep, KB-V1 MDR tox)
C/C(CC(=O)Nc1ccc(Cl)c(C(F)(F)F)c1)=N\NC(=O)c1cccc(O)c1	KB-3-1 tox inconclusive
O=C(NN=C(Cc1ccccc1)Cc1ccccc1)c1ccc(F)cc1	none
CC(C)NC(=O)c1ccccc1-c1ncc(-c2ccc(F)cc2)o1	none (no result: PINK1 expr mod, KB-3-1 tox, SW480 rerep, MCF10A rerep, KB-V1 MDR tox)
O=C1NCCCCCN(C(=O)CC2CCCC2)[C@@H]2C[C@@H](C(=O)N3CCc4ccccc4C3)C[C@H]12	none (no result: PINK1 expr mod, KB-3-1 tox, SW480 rerep, MCF10A rerep, KB-V1 MDR tox)
CC(=O)Nc1nc2cc3c(cc2s1)OCCO3	KB-3-1 tox inconclusive
COc1ccccc1N1CCN([C@@H]2[C@H](O)[C@H](CO)O[C@@H]2CNS(C)(=O)=O)CC1	none (no result: PINK1 expr mod, KB-3-1 tox, SW480 rerep, MCF10A rerep, KB-V1 MDR tox)
COCCCn1c(C)cnc1C1CCN(S(=O)(=O)Cc2ccccc2)C1 (stereo unspecified)	none (no result: PINK1 expr mod, KB-3-1 tox, SW480 rerep, MCF10A rerep, KB-V1 MDR tox)
O=C(c1ccc(S(=O)(=O)N2CCCCC2)cc1)N1CCN(Cc2ccc3c(c2)OCO3)CC1	KB-3-1 tox inconclusive, KB-V1 MDR tox 2.6µM
C=C1C(=O)[C@]23C[C@H]1CCC2[C@]1(C)CCC[C@@](C)(C(=O)O)C1C[C@@H]3O (stereo partly specified)	KB-3-1 tox 8.2µM, KB-V1 MDR tox inconclusive (no result: SW480 rerep, MCF10A rerep)
Cc1nc2cc(OCc3cc(C(=O)NC(C)c4cnn(C)c4)no3)ccc2s1 (stereo unspecified)	KB-V1 MDR tox 10µM
O=C(Nc1ccnn1C1CCN(Cc2ccc(-c3ccco3)cc2)CC1)C1CC1	12-LOX inh 11.2µM (no result: PINK1 expr mod, KB-3-1 tox, SW480 rerep, MCF10A rerep, KB-V1 MDR tox)
Cn1c(-c2ccc3c(c2)OCO3)cnc1NCc1cccc(O)c1	12-LOX inh 11µM

Bioassay records: PubChem, National Center for Advancing Translational Sciences (NCATS)
